# PubChem BioAssay (Tox21)
# Records with an inconclusive call do not appear. Entries that show only a call come without a potency. Unmarked numbers belong to inactive results. Activity calls are given as the source filed them. Unless noted, the call rests on the fitted dose curve; in most records, active means well fitted curve in the direction sought with a large enough effect in the repeat runs; inconclusive means weak or mixed curves; inactive means no such curve, though single readings can be large; an effect the other way counts as inactive or inconclusive.
# Assays:
# [1] = qHTS assay to identify small molecule antagonists of the thyroid receptor (TR) signaling pathway - cell viability counter screen (AID 743064); further: nearly all actives have a fitted effect of over 50% in size; further: potency means the concentration at half of the fitted maximal effect
# Outline: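 Same-well viability check: GH3.TRE-Luc cells stimulated with 1 nM T3 alongside test compound for 23.5 h, followed by CellTiter-Fluor fluorescence.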
# [2] = qHTS assay to identify small molecule antagonists of the thyroid receptor (TR) signaling pathway (AID 743065); further: nearly all actives have a fitted effect of over 55% in size; further: potency means the concentration at half of the fitted maximal effect
# Outline: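 GH3.TRE-Luc rat pituitary cells (two TREs driving luciferase) were dosed with compound, then stimulated with 1 nM T3 (final) for 23.5 h at 37 C. ONE-Glo luminescence was the read-out, with CellTiter-Fluor fluorescence as the cytotoxicity counter-screen.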
# [3] = test system: thyroid hormone receptor (rat, GH3 cells); test: qHTS assay to identify small molecule agonists of the thyroid receptor (TR) signaling pathway (AID 743066; calls by dose curve)
# [4] = qHTS assay to identify small molecule antagonists of the estrogen receptor alpha (ER-alpha) signaling pathway - cell viability counter screen (AID 743074; calls by dose curve;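 further: HEK293 cells carrying ER-alpha-UAS-bla reporter stimulated with 17beta-estradiol; nearly all actives have a fitted effect of over 45% in size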)
# [5] = molecular target: Estrogen receptor (Homo sapiens) (UniProt P03372); test: qHTS assay to identify small molecule agonists of the estrogen receptor alpha (ER-alpha) signaling pathway (AID 743075; calls by dose curve;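 further: HEK293 GripTite cells with ER-alpha and UAS-driven beta-lactamase reporter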)
# Sequence of Estrogen receptor (Homo sapiens) (P03372 whole entry, looked up): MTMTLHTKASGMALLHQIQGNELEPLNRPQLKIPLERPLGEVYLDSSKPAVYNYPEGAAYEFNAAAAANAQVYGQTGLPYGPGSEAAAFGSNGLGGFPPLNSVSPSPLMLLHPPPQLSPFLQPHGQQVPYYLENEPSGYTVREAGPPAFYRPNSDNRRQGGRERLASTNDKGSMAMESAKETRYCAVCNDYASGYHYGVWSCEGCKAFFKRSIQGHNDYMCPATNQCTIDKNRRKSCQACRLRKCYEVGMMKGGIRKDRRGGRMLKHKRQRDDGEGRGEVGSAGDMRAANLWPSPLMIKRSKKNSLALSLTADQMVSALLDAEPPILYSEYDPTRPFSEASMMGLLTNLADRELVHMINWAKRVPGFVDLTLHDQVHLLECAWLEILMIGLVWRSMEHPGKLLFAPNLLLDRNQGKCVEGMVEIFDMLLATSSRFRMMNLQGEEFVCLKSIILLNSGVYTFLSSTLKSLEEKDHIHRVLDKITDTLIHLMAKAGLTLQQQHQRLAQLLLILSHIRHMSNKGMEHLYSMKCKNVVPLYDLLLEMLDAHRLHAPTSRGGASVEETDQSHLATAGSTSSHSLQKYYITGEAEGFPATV
# [6] = molecular target: Estrogen receptor (Homo sapiens) (UniProt P03372); test: qHTS assay to identify small molecule agonists of the estrogen receptor alpha (ER-alpha) signaling pathway using the BG1 cell line (AID 743079); conditions: BG1Luc4E2 cells, ERE-luciferase agonist, 22 h; further: nearly all actives have a fitted effect of over 20% in size; further: potency means the concentration at half of the fitted maximal effect
# [7] = qHTS assay to identify small molecule antagonists of the estrogen receptor alpha (ER-alpha) signaling pathway using the BG1 cell line (AID 743080; calls by dose curve;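 further: BG1 cells stimulated with 17beta-estradiol alongside compound; nearly all actives have a fitted effect of over 25% in size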; further: potency means the concentration at half of the fitted maximal effect)
# Outline: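 Endogenous full-length ER-alpha in BG1-Luc-4E2 cells drives a stably integrated 4×ERE luciferase gene; compounds were tested against 17beta-estradiol over 21.5 h, with luminescence and multiplexed viability fluorescence recorded.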
# [8] = qHTS assay to identify small molecule antagonists of the estrogen receptor alpha (ER-alpha) signaling pathway using the BG1 cell line - cell viability counter screen (AID 743081);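 further: compound given together with 17beta-estradiol as the ER stimulus; nearly all actives have a fitted effect of over 45% in size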
# Aromatase (Homo sapiens) = Aromatase (Homo sapiens) (UniProt P11511); test: qHTS assay to identify aromatase inhibitors (AID 743083); further: nearly all actives have a fitted effect of over 55% in size; further: potency means the concentration at half of the fitted maximal effect
# Sequence of Aromatase (Homo sapiens) (P11511 whole entry, looked up): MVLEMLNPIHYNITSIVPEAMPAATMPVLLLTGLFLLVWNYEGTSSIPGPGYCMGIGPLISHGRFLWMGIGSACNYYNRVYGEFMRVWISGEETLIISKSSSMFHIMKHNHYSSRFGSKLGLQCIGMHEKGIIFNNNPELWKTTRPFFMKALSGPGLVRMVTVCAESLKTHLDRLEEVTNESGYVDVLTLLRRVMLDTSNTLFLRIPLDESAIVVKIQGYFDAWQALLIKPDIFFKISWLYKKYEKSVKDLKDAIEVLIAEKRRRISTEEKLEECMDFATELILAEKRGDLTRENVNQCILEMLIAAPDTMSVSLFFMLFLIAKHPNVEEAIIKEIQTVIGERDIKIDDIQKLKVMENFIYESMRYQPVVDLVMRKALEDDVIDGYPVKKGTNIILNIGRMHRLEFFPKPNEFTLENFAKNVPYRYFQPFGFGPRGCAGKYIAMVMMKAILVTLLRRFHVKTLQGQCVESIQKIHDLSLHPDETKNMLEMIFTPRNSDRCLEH
# [9] = qHTS assay to identify aromatase inhibitors - cell viability counter screen (AID 743084);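 further: cells stimulated with testosterone during compound exposure; nearly all actives have a fitted effect of over 55% in size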
# [10] = qHTS assay to identify small molecule that activate the aryl hydrocarbon receptor (AhR) signaling pathway - cell viability counter screen (AID 743086);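 further: HepG2 liver cells carrying the AhR DRE luciferase reporter; nearly all actives have a fitted effect of over 45% in size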
# Outline: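 HepG2-AhR-luc (HG2L7.5c1) cells, 4000/well, treated 24 h at 37 C with compound; viability measured as CellTiter-Fluor fluorescence after 30 min in the same wells as the luciferase read.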
# [11] = molecular target: Peroxisome proliferator-activated receptor gamma (Homo sapiens) (UniProt P37231); test: qHTS assay to identify small molecule agonists of the peroxisome proliferator-activated receptor gamma (PPARg) signaling pathway (AID 743094; active means well fitted activation curve with a large enough effect in the signal ratio in the repeat runs, not every such curve was filed as active; the % refers to the signal ratio)
# Sequence of Peroxisome proliferator-activated receptor gamma (Homo sapiens) (P37231 whole entry, looked up): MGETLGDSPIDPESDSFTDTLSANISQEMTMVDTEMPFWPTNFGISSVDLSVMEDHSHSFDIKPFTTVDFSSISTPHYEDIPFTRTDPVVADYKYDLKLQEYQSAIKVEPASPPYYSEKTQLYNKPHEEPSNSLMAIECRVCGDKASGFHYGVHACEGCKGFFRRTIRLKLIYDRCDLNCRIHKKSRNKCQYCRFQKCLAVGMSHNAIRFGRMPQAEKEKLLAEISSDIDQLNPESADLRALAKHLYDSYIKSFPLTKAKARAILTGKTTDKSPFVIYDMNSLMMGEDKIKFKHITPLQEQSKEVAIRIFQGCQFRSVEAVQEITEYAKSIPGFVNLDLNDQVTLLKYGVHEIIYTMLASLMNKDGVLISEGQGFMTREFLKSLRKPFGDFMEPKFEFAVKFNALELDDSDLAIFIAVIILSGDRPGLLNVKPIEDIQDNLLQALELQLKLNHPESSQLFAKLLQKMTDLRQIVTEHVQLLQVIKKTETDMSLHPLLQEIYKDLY
# Outline: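 Following 5 h plating at 37C, PPARg-bla HEK293H cells receive compound or DMSO for 17 h; fluorescence intensity is recorded after LiveBLAzer B/G loading for 1 h at room temperature.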
# [12] = qHTS assay to identify small molecule antagonists of the peroxisome proliferator-activated receptor gamma (PPARg) signaling pathway - cell viability counter screen (AID 743194); conditions: Potency: co-treated with 50 nM rosiglitazone; further: nearly all actives have a fitted effect of over 55% in size
# Outline: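 Cytotoxicity counter screen in PPARg-bla HEK293H cells, same wells as reporter assay. Compounds plus 50 nM rosiglitazone (final) for 17 h at 37 C, then viability read by CellTiter-Glo luminescence.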
# [13] = qHTS assay for small molecule agonists of the antioxidant response element (ARE) signaling pathway - cell viability counter screen (AID 743203; calls by dose curve; further: nearly all actives have a fitted effect of over 55% in size)
# Outline: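 Compounds in DMSO were pinned onto ARE-bla HepG2 cells plated 5 hrs earlier at 2,000 cells/well. Sixteen hours later at 37C/5% CO2, CellTiter-Glo was added and luminescence measured after 30 min at room temperature.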
# [14] = qHTS assay for small molecule activators of the heat shock response signaling pathway - cell viability counter screen (AID 743209); further: nearly all actives have a fitted effect of over 50% in size
# Outline: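 Counter screen for cytotoxicity in HeLa HSE-bla reporter cells. Treatment was 5 h at 37 C; viability was detected by luminescent ATP assay (CellTiter-Glo) in the same wells as the beta-lactamase read.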
# [15] = qHTS assay for small molecule activators of the heat shock response signaling pathway (AID 743210; active means well fitted activation curve with a large enough effect in the signal ratio in the repeat runs, with a control signal flat, not every such curve was filed as active; the % refers to the signal ratio;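 further: HeLa cells with beta-lactamase reporter driven by heat shock elements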)
# Outline: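 Quantitative high-throughput format using an engineered HeLa line in which heat shock response elements drive beta-lactamase; after 5 h with compound, cells received a B/G FRET substrate and fluorescence was read.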
# [16] = molecular target: Aryl hydrocarbon receptor (Homo sapiens) (UniProt P35869); test: qHTS assay to identify small molecule that activate the aryl hydrocarbon receptor (AhR) signaling pathway (AID 743085); further: nearly all actives have a fitted effect of over 15% in size; further: potency means the concentration at half of the fitted maximal effect;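 on activation: HG2L7.5c1 human HepG2 liver cells with stably integrated DRE-driven firefly reporter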
# Sequence of Aryl hydrocarbon receptor (Homo sapiens) (P35869 whole entry, looked up): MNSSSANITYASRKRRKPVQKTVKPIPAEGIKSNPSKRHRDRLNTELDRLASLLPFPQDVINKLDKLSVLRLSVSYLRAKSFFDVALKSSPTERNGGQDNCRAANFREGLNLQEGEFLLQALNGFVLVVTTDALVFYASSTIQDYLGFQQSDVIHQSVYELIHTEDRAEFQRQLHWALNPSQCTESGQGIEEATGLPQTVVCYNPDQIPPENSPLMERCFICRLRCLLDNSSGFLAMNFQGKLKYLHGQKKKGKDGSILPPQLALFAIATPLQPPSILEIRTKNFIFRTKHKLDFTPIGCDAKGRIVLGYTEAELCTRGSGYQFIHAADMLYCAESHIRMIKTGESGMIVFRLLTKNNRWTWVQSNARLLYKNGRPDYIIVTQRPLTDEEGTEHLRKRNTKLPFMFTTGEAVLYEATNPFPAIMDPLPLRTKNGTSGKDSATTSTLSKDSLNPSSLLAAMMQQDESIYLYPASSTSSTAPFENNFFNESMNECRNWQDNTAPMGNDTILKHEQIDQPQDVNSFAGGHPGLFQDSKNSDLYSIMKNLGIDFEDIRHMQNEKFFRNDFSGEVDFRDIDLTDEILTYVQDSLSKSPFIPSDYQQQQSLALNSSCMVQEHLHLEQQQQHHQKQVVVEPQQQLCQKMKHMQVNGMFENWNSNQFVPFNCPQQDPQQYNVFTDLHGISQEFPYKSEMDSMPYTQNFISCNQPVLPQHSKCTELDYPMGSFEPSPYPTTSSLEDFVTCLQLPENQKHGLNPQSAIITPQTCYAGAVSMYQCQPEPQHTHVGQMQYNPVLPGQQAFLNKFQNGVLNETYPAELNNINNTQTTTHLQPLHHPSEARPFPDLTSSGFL
# Outline: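 Reporter assay in engineered HepG2 line HG2L7.5c1, whose plasmid carries twenty dioxin responsive elements upstream of firefly luciferase. Treatment lasted 24 h at 37C; ONE-Glo luminescence gauged induction.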
# [17] = molecular target: Peroxisome proliferator-activated receptor gamma (Homo sapiens) (UniProt P37231); test: qHTS assay to identify small molecule antagonists of the peroxisome proliferator-activated receptor gamma (PPARg) signaling pathway (AID 743191; calls by dose curve; further: nearly all actives have a fitted effect of over 30% in size)
# Outline: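 GeneBLAzer PPARg UAS-bla HEK293H cells, 5 h post-plating, exposed to compounds 17 h at 37C. LiveBLAzer B/G FRET substrate added for 1 h at room temperature; beta-lactamase reporter read by fluorescence intensity.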
# [18] = qHTS assay for small molecule agonists of the antioxidant response element (ARE) signaling pathway (AID 743202; active means well fitted activation curve with a large enough effect in the signal ratio in the repeat runs, not every such curve was filed as active; the % refers to the signal ratio; further: potency means the concentration at half of the fitted maximal effect)
# Outline: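 Agonist mode reporter screen: HepG2 cells with ARE-controlled beta-lactamase are incubated with test compounds for 16 h at 37 C, and beta-lactamase activity is measured as fluorescence of cleaved B/G FRET substrate.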
# [19] = molecular target: Estrogen receptor (Homo sapiens) (UniProt P03372); test: qHTS assay to identify small molecule antagonists of the estrogen receptor alpha (ER-alpha) signaling pathway (AID 743069; active means well fitted curve in the direction sought with a large enough effect in the signal ratio in the repeat runs, not every such curve was filed as active; the % refers to the signal ratio)
# Outline: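 Reporter cells (ER-alpha-bla, HEK293 background) are conditioned overnight in stripped-serum medium (2% charcoal-stripped FBS). Compound and 17beta-estradiol exposure runs 18 hr at 37C, 5% CO2.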
smiles,measurement,setting,value
CCCCOC(=O)[C@@H](C)Oc1ccc(Oc2ccc(C#N)cc2F)cc1,Potency,[1],inactive
same,Potency,[2],inactive
same,Potency,[3],inactive
same,outcome,[4],inactive
same,Potency,[5],inactive
same,activation,[6]; at 70.3 µM (top of the series),-4.38%
same,Potency,[7],inactive
same,Potency,[8],inactive
same,Potency,Aromatase (Homo sapiens),inactive
same,Potency,[9],inactive
same,outcome,[10],inactive
same,outcome,[11],inactive
same,Potency,[12],inactive
same,Potency,[13],inactive
same,Potency,[14],inactive
same,outcome,[15],inactive
COP(=S)(OC)Oc1c(Cl)cc(C)cc1Cl,Potency,[1],inactive
same,Potency,[2],inactive
same,Potency,[3],inactive
same,outcome,[4],inactive
same,Potency,[5],inactive
same,Potency,[6],30.6 µM (active)
same,Potency,[8],inactive
same,Potency,Aromatase (Homo sapiens),inactive
same,Potency,[9],inactive
same,Potency,[16],48.6 µM (active)
same,outcome,[10],inactive
same,outcome,[11],inactive
same,Potency,[17],inactive
same,Potency,[12],inactive
same,Potency,[18],inactive
same,Potency,[13],inactive
same,Potency,[14],inactive
same,outcome,[15],inactive
Fc1ccc(C2(Cn3cncn3)OC2c2ccccc2Cl)cc1 (configuration not stated),Potency,[1],inactive
same,Potency,[2],30.6 µM (active)
same,Potency,[3],inactive
same,outcome,[4],inactive
same,Potency,[5],inactive
same,activation,[6]; at 70.3 µM (top of the series),-28.4%
same,Potency,[7],68.6 µM (active)
same,Potency,[8],inactive
same,Potency,Aromatase (Homo sapiens),3.86 µM (active)
same,Potency,[9],inactive
same,outcome,[11],inactive
same,Potency,[12],inactive
same,Potency,[18],inactive
same,Potency,[14],inactive
same,outcome,[15],inactive
CNC(=O)Oc1ccccc1C1OCCO1,Potency,[1],inactive
same,Potency,[2],inactive
same,Potency,[3],inactive
same,Potency,[19],inactive
same,Potency,[5],inactive
same,activation,[6]; at 70.3 µM (top of the series),-9.73%
same,Potency,[7],inactive
same,Potency,[8],inactive
same,Potency,Aromatase (Homo sapiens),inactive
same,Potency,[9],inactive
same,outcome,[10],inactive
same,outcome,[11],inactive
same,Potency,[17],inactive
same,Potency,[12],inactive
same,Potency,[18],inactive
same,Potency,[13],inactive
O=[N+]([O-])c1cc(Cl)c(Cl)c(Cl)c1,Potency,[1],inactive
same,Potency,[2],inactive
same,Potency,[3],inactive
same,outcome,[4],inactive
same,Potency,[5],inactive
same,activation,[6]; at 70.3 µM (top of the series),9.06%
same,Potency,[7],inactive
same,Potency,[8],inactive
same,Potency,Aromatase (Homo sapiens),inactive
same,Potency,[16],inactive
same,outcome,[10],inactive
same,outcome,[11],inactive
same,Potency,[12],inactive
same,Potency,[13],inactive
same,outcome,[15],inactive
O=P(O)(Oc1ccccc1)Oc1ccccc1,Potency,[1],inactive
same,Potency,[2],inactive
same,Potency,[3],inactive
same,outcome,[4],inactive
same,Potency,[5],inactive
same,activation,[6]; at 70.3 µM (top of the series),1.22%
same,Potency,[7],inactive
same,Potency,[8],inactive
same,Potency,Aromatase (Homo sapiens),inactive
same,Potency,[9],inactive
same,Potency,[16],inactive
same,outcome,[10],inactive
same,outcome,[11],inactive
same,Potency,[17],inactive
same,Potency,[12],inactive
same,Potency,[18],inactive
same,Potency,[13],inactive
same,Potency,[14],inactive
same,outcome,[15],inactive
C1CCC(C2CCCCC2)CC1,Potency,[1],inactive
same,Potency,[2],inactive
same,Potency,[3],inactive
same,outcome,[4],inactive
same,Potency,[5],inactive
same,activation,[6]; at 70.3 µM (top of the series),-17.5%
same,Potency,[7],inactive
same,Potency,[8],inactive
same,Potency,Aromatase (Homo sapiens),inactive
same,Potency,[9],inactive
same,Potency,[16],inactive
same,outcome,[10],inactive
same,outcome,[11],inactive
same,Potency,[12],inactive
same,Potency,[14],inactive
same,outcome,[15],inactive
CC(Cl)(Cl)[N+](=O)[O-],Potency,[1],inactive
same,Potency,[2],inactive
same,Potency,[3],inactive
same,Potency,[19],inactive
same,Potency,[5],inactive
same,activation,[6]; at 70.3 µM (top of the series),-5.99%
same,Potency,[7],inactive
same,Potency,[8],inactive
same,Potency,Aromatase (Homo sapiens),inactive
same,Potency,[9],inactive
same,outcome,[10],inactive
same,outcome,[11],inactive
same,Potency,[17],inactive
same,Potency,[12],inactive
same,Potency,[18],inactive
same,Potency,[13],inactive
same,Potency,[14],inactive
same,outcome,[15],inactive
Nc1cc(Cl)ccc1O,Potency,[1],23.5 µM (active)
same,Potency,[2],59.1 µM (active)
same,Potency,[3],inactive
same,Potency,[19],inactive
same,Potency,[5],inactive
same,activation,[6]; at 70.3 µM (top of the series),-2.11%
same,Potency,[7],7.45 µM (active)
same,Potency,[8],inactive
same,Potency,Aromatase (Homo sapiens),inactive
same,Potency,[9],inactive
same,Potency,[16],29.6 µM (active)
same,outcome,[10],inactive
same,Potency,[13],inactive
same,Potency,[14],inactive
same,outcome,[15],inactive
CCC(Cl)[N+](=O)[O-] (configuration not stated),Potency,[1],inactive
same,Potency,[2],inactive
same,Potency,[3],inactive
same,outcome,[4],inactive
same,Potency,[5],inactive
same,activation,[6]; at 95 µM (top of the series),-4.86%
same,Potency,[7],inactive
same,Potency,[8],inactive
same,Potency,Aromatase (Homo sapiens),inactive
same,Potency,[9],inactive
same,Potency,[16],inactive
same,outcome,[10],inactive
same,outcome,[11],inactive
same,Potency,[12],inactive
same,Potency,[18],inactive
same,Potency,[13],inactive
same,outcome,[15],inactive
O=C(O)C(Br)CBr (configuration not stated),Potency,[1],inactive
same,Potency,[2],inactive
same,Potency,[3],inactive
same,outcome,[4],inactive
same,Potency,[5],inactive
same,activation,[6]; at 95 µM (top of the series),-6.3%
same,Potency,[7],inactive
same,Potency,[8],inactive
same,Potency,Aromatase (Homo sapiens),inactive
same,Potency,[9],inactive
same,Potency,[16],inactive
same,outcome,[10],inactive
same,Potency,[12],inactive
same,Potency,[18],27.8 µM (active)
same,Potency,[14],inactive
CCCCOP(=O)(O)OCCCC,Potency,[1],inactive
same,Potency,[2],inactive
same,Potency,[3],inactive
same,Potency,[19],inactive
same,outcome,[4],inactive
same,Potency,[6],24.3 µM (active)
same,Potency,[7],inactive
same,Potency,[8],inactive
same,Potency,Aromatase (Homo sapiens),inactive
same,Potency,[9],inactive
same,outcome,[10],inactive
same,outcome,[11],inactive
same,Potency,[12],inactive
same,Potency,[18],inactive
same,Potency,[13],inactive
same,Potency,[14],inactive
same,outcome,[15],inactive
Cc1cnc[nH]1,Potency,[1],inactive
same,Potency,[2],inactive
same,Potency,[3],inactive
same,outcome,[4],inactive
same,Potency,[8],inactive
same,Potency,Aromatase (Homo sapiens),inactive
same,Potency,[9],inactive
same,Potency,[16],inactive
same,outcome,[10],inactive
same,outcome,[11],inactive
same,Potency,[17],inactive
same,Potency,[18],inactive
same,Potency,[13],inactive
same,Potency,[14],inactive
same,outcome,[15],inactive
